# Screens from PubChem.
# rRNA inh HTS = selective bacterial rRNA inhibition in E. coli; E. coli WT GFP vs humanized-ribosome RFP mutants, fluorescence, 24 h; stronger effect = lower value; DMSO median 0, no signal -100; GFP signal change (wild-type ribosome), % (test concentration not listed); hit rate 1.6% among 350,000; AID 720706;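 active = significant combined selectivity score with lowered wild-type GFP, culture density cut under 30%, mutant RFP and density less affected; inactive = any of these conditions unmet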
# CFTR F508del cor = correctors of CFTR F508del function in bronchial epithelial cells | CFBE cells, YFP halide quenching; stimulated with forskolin plus potentiator P3; % fluorescence drop versus neutral controls | activity (quench increase), % at 7.58 µM | hit rate 0.36% among 350,000 | AID 720511;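 active = mean added fluorescence quench of at least 8% versus neutral control, with both replicates also reaching 8%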;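 also: cells transiently co-express mutant CFTR-F508del with the halide-sensitive YFP; corrector assay measuring rescue of mutant channel to the surface after 24 h compound exposure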
# ARNT-TACC3 inh = disrupts binding between human ARNT and TACC3; Q9Y6A5; AlphaScreen His-ARNT PAS-B/GST-TACC3 binding, luminescence; TACC3 fragment carries E629A point mutation; inhibition, % at 9.99 µM; hit rate 0.66% among 390,000; AID 623870;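 active = mean inhibition of replicates at least 50% and at least half of replicates each reaching 50%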;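 also: 0% = complete ARNT plus TACC3 wells and 100% = ARNT alone without TACC3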
# ERAP1 inh = blocks human ERAP1 aminopeptidase activity | hit rate 0.15% among 340,000 | inhibition, % at 10.7 µM | recombinant ERAP1, Leu-AMC fluorescence, 60 min | Q9NZ08 | AID 652197;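 active = mean replicate inhibition of at least 30%, or all replicates individually reaching that 30% level; inactive = mean below 30% and not every replicate reaching it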;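 also: 0% = neutral control wells and 100% = L-leucinethiol positive control wells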
# PvdQ inh = P. aeruginosa PvdQ acylase inhibition; purified PvdQ acylase, fluorescence plate reader; inhibition, % at 10 µM; hit rate 0.063% among 340,000; AID 488965; in the data active = inhibition above about 30%, passing the limit was not always enough;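 also: 0% = vehicle neutral wells and 100% = reference inhibitor wells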
# Numbers without * were called inactive; . = no result shown. Hits are enriched below; roughly 2.1% of the tested compounds scored in any of these assays.
SMILES,rRNA inh HTS,CFTR F508del cor,ARNT-TACC3 inh,ERAP1 inh,PvdQ inh
Nc1ccc(N)c(C(=O)O)c1,.,.,47*,.,-5
CCC(=O)Nc1nnc(-c2ccccn2)o1,17,.,48*,0,-2
COc1ccc(-c2cc(=O)c3ccccc3s2)cc1,1,1,-3,1,41*
Cc1cccc(NC(=O)CC2C(=O)NCCN2C(=O)Nc2ccc(Cl)cc2)c1 (stereo not given),-32*,3,4,-3,-5
CCC1=Nc2cc(C(=O)NCc3cccnc3)ccc2Sc2ccc(C)cc21,-22*,12*,7,9,-11
Cn1nc(C(=O)Nc2cccnc2)c2ccccc2c1=O,.,.,46*,.,-6
COc1cccc(/C=N/NC(=O)c2ccc([N+](=O)[O-])cc2Cl)c1O,.,.,59*,.,2
CCOC(=O)CSc1nc2cc(S(=O)(=O)N3CCOCC3)ccc2n1CC,-5,-2,4,-2,-10
COc1ccc(NC(=O)C2C(c3ccccc3)C2(Cl)Cl)cc1 (stereo not given),-39*,-1,-6,3,-18
COCC(=O)N1[C@H](CO)[C@H]2c3ccccc3N(C)C[C@H]21,0,2,4,1,.
COc1ccccc1C1CC(=O)Oc2cc(C)c(Cl)cc21 (stereo not given),-21*,1,-10,.,-10
COc1cccc(Nc2ccc(Nc3cccc(OC)c3)nn2)c1,.,.,13,.,14
COc1ccc(C)cc1NC(=O)C(OC(=O)c1ccc(Cl)c(S(=O)(=O)N(C)c2ccccc2)c1)c1ccccc1 (stereo not given),10,9.2*,0,-2,-5
O=C(O)c1ccc(/C=C2/SC(=S)N(Cc3ccccc3)C2=O)cc1,10,0,-8,0,-13
COc1cccc(S(=O)(=O)Nc2ccc3c(c2)[C@@H]2C[C@@H](CC(=O)O)O[C@H](CO)[C@@H]2O3)c1,2,1,-7,0,.
COc1ccc(NC(=O)N(C)C[C@@H]2OCCCC[C@H](C)Oc3ccc(NS(C)(=O)=O)cc3C(=O)N([C@H](C)CO)C[C@@H]2C)cc1,-5,0,-13,4,.
CCCC(=O)Nc1ccc2c(c1)C(=O)N(C)C[C@@H](OC)[C@@H](C)CN(Cc1cncnc1)[C@H](C)CO2,1,-2,-7,-2,.
N#Cc1c(=O)c2nc(NCc3ccccc3)ncc2n2ccccc12,.,.,53*,.,-4
O=C(CSc1nnc(C2CC2)n1C1CC1)c1ccc(Br)s1,-28*,-1,3,2,-18
COc1ccc([C@H]2CC(=O)C=C(c3ccc4c(c3)OCCO4)C2)cc1,-21*,-1,1,-1,4
CCCNC(=O)N(C)C[C@@H]1Oc2ncc(C#Cc3ccncc3)cc2C(=O)N([C@H](C)CO)C[C@H]1C,-4,-2,12,0,.
COc1ccccc1/C=C1/SC(=S)N(C(C)C(=O)NC2C=CS(=O)(=O)C2)C1=O (stereo not given),-11,0,14,-3,4
O=[N+]([O-])c1ccccc1-c1ccc(CN2CCN(c3ccccc3)CC2)o1,-36*,1,-2,-3,-19
CCOc1cc(N2CCOCC2)c(OCC)cc1NC(=O)CN1C(=O)NC(C)(C2CC2)C1=O (stereo not given),3,-2,1,-2,-4
Cc1cc(=O)[nH]c(N/N=C/c2ccc(O)c(O)c2)n1,5,-2,67*,-2,1
SMILES,rRNA inh HTS,CFTR F508del cor,ARNT-TACC3 inh,ERAP1 inh,PvdQ inh
CCCC(=O)Nc1sc(Cc2ccccc2)c(C)c1C(N)=O,-24*,-1,-2,1,-10
CN[C@H]1CCc2cc(OC)c(OC)c(OC)c2-c2ccc(N(C)CC(OC)OC)c(=O)cc21,13,11*,-21,5,-9
O=C(c1cccc(C(=O)N2CCN(Cc3ccccc3)CC2)c1)N1CCN(Cc2ccccc2)CC1,.,.,-2,.,-7
O=S(=O)(NC1CCCC1)c1ccc(S(=O)(=O)N(Cc2cccs2)CC2CCCO2)cc1 (stereo not given),-30*,0,19,-2,11
COCC(=O)N/N=C\c1ccccc1OC/C=C/c1ccccc1,2,-5,6,0,-7
c1ccc(-c2nc(-c3ccccn3)nc(-c3ccccn3)n2)nc1,10,2,51*,.,1
CC(=O)Nc1ccc(Oc2nc(-c3ccccn3)nc3ccccc23)cc1,-16,-2,58*,2,17
CC(C)NC(=O)N[C@@H]1CC[C@@H](CC(=O)N2CCCCC2)O[C@@H]1CO,-3,2,6,1,.
COc1ccc(C2SCC(=O)N2Cc2ccccc2)cc1 (stereo not given),-3,-3,-3,1,-16
CCCOC(=O)C1=C(C)NC2=C(C(=O)CCC2)C1c1ccc(N(C)C)cc1 (stereo not given),.,.,1,.,-2
O=C(NCCN1C(=O)S/C(=C\c2ccc(OC(F)F)cc2)C1=O)C1=COCCO1,.,.,-13,.,-4
COc1ccc(C(C#N)c2nc3ccccc3nc2Cl)cc1 (stereo not given),15,1,-22,0,3
CCc1nnc(NC(=O)C(NC(=O)c2ccccc2Cl)C(C)C)s1 (stereo not given),13,-2,-2,0,-3
COn1c(SC(C)C)nc2ccccc2c1=O,.,.,-8,.,6
C[C@@H]1CCCCO[C@@H](CN(C)C(=O)Nc2ccc3c(c2)OCO3)[C@@H](C)CN([C@H](C)CO)C(=O)c2cc(NC(=O)Nc3ccccc3)ccc2O1,6,1,0,1,.
O=C(COC(=O)c1ccc(Br)cc1)NCCC1=CCCCC1,17,2,-4,2,-10
CCCC#Cc1ccc2c(c1)O[C@H](CN(C)C(C)=O)[C@@H](C)CN([C@H](C)CO)S2(=O)=O,-3,-1,2,1,.
CC(=O)Nc1ccc2c(c1)C(=O)N(C)[C@H]1CC[C@H](CC(=O)NC3CCCCC3)O[C@H]1CO2,-1,1,.,.,.
O=C(CN1CCOCC1)NCC[C@@H]1CC[C@@H](NS(=O)(=O)c2ccc(Cl)cc2)[C@@H](CO)O1,4,0,-3,-1,.
COc1cccc2c1C(=O)c1c(O)c3c(c(O)c1C2=O)CC(O)(C(C)=O)CC3OC1CC(O)C(O)C(C)O1 (stereo not given),.,19*,18,32*,9
COc1cc2c(cc1OC)C(c1c(Cl)cccc1Cl)NC(=O)C2 (stereo not given),4,-9,-9,-1,0
Cc1ccc(S(=O)(=O)Nc2ccc3c(c2)C(=O)N([C@H](C)CO)C[C@@H](C)[C@H](CN(C)S(=O)(=O)c2ccccc2)O3)cc1,-4,-1,-3,3,.
